Laboratory results from PubChem BioAssay (NCATS).
Results filed as inconclusive are left out. The source made the active and inactive calls. The call rests on the fitted dose curve; in most records, active means well fitted cell-killing curve with a large enough effect; inconclusive means small, poorly fitted or top-dose-only effect; inactive means flat fitted curve, though single readings scatter.

Assay: Cell Viability - LYMP2-007 (AID 979);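 further: cells exposed to compound for 24 h before reading; nearly all actives have a fitted effect of over 60% in size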;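 on activity change, negative = cytotoxicity: 0% = DMSO only and the negative end = 92 µM tetraoctylammonium bromide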
Conditions: LYMP2-007 lymphoblastoid cell viability; series mostly up to 92.2 µM; activity change, negative = cytotoxicity: at the top concentration
Excerpt: NIH Chemical Genomics Center [NCGC]
NIH Molecular Libraries Screening Centers Network [MLSCN]
National Institutes of Environmental Health Sciences [NIEHS]
National Toxicology Program [NTP]
We have developed a 1536-well cell-based assay for quantitative high throughput screening (qHTS) against a number of cell lines to determine in vitro cytotoxicity of small molecules. This particular assay uses a human lymphoblastoid cell line (LYMP2-007) purchased from Coriell Institute for Medical Research.
NCGC Assay Protocol Summary:
The CellTiter-Glo luminescent cell viability assay (Promega) is a homogeneous method to measure the number of viable cells in culture. The end point readout of this assay is based on quantitation of intracellular ATP, an indicator of metabolic activity, using the luciferase reaction. Luciferase catalyzes the oxidation of beetle Luciferin to oxyluciferin and light in the presence of ATP. The luminescent signal is proportional to amount of ATP present.
Using the CellTiter-Glo luminescent cell viability assay, the amount of cellular ATP was measured in the lymphoblastoid cell line with complete culture medium following compound treatment for 24 hours. The assay was performed in opaque white Kalypsys 1536-well plates. In the screen, tetraoctylammonium bromide was used as positive control. Library compounds were measured for their ability to cause acute toxicity in the cell line, as reflected by a decrease in intracellular ATP levels, in a concentration-dependent manner. […] AC50 values were determined from concentration-response data modeled with the standard Hill equation.
qHTS protocol for CellTiter Glo lymphoblastoid cellular assay
[Step] [Parameter] [Value] [Description]
1. Reagent; 5 uL; 2500 lymphoblastoid cells/well
2. Time; 5 hr; 37 C incubation
4. Controls; 23 nL; Tetraoctylammonium bromide 6.4pM to 92 uM
5. Time; 24 hr; 37 C incubation
6. Reagent; 5 uL; CellTiter Glo reagent
7. Time; 30 min; Room Temperature
8. Detection; Luminescence; Viewlux plate reader
Keywords: cell viability, cytotoxicity, lymphoblastoid cell line, luminescence, NTPHTS, NTPHTS_NCGC, NIEHS, DSSTox, MLSMR, MLSCN, NIH Roadmap, qHTS, NCGC
Potency means the concentration at half of the fitted maximal effect.

Row | SMILES | Potency | activity change, negative = cytotoxicity
1 | CC1=C(/C=C/C(C)=C/C=C/C(C)=C/C(=O)Nc2ccc(O)cc2)C(C)(C)CCC1 | 39.8 µM (active) | 
2 | O=C1NC(=O)C(c2ccccc2)(c2ccccc2)N1 |  | -13% (inactive)
3 | O=c1[nH]cnc2c1ncn2[C@H]1CC[C@@H](CO)O1 |  | -5.66% (inactive)
4 | CC/C(=C(\c1ccccc1)c1ccc(OCCN(C)C)cc1)c1ccccc1 | 50.1 µM (active) | 
5 | CCCCC1C(=O)N(c2ccccc2)N(c2ccccc2)C1=O |  | -6.71% (inactive)
6 | O=C(O)Cc1cccc2ccccc12 |  | -1.24% (inactive)
7 | CCn1cc(C(=O)O)c(=O)c2ccc(C)nc21 |  | -0.127% (inactive)
8 | CN(C)CCC(c1ccccc1)c1ccccn1 (stereo not drawn) |  | 1.68% (inactive)
9 | O=c1c(O)c(-c2ccc(O)cc2)oc2cc(O)cc(O)c12 |  | -14.8% (inactive)
10 | CC(=O)c1ccc(S(=O)(=O)NC(=O)NC2CCCCC2)cc1 |  | -17.8% (inactive)
11 | CCCNC(=O)NS(=O)(=O)c1ccc(Cl)cc1 |  | -3.21% (inactive)
12 | CC(=O)O[C@]1(C(C)=O)CC[C@H]2[C@@H]3C=C(Cl)C4=CC(=O)[C@@H]5C[C@@H]5[C@]4(C)[C@H]3CC[C@@]21C |  | -12.5% (inactive)
13 | O=c1c(-c2ccc(O)cc2)coc2cc(O)ccc12 |  | -20% (inactive)
